High-throughput results (PubChem BioAssay)
Most compounds without a hit are left out; they make up all but 12% or so of the library.
ALDH1A1 block: inhibitors of human aldehyde dehydrogenase 1A1. Potency, µM (doses to about 75.3 µM), for inactives: top-dose activity, negative = inhibition, actives largely listed as inhibitors. Purified ALDH1A1, NADH fluorescence, propionaldehyde substrate. 220,000 tested, 7.3% active; active = well fitted inhibition curve with a large enough effect, not every such curve was filed as active; inconclusive = small, poorly fitted or top-dose-only effect, or another doubt; inactive = no such curve, though single readings can be large or run the other way;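 note: plate controls were no enzyme wells and a reference inhibitor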
Target sequence (P00352 whole entry, looked up): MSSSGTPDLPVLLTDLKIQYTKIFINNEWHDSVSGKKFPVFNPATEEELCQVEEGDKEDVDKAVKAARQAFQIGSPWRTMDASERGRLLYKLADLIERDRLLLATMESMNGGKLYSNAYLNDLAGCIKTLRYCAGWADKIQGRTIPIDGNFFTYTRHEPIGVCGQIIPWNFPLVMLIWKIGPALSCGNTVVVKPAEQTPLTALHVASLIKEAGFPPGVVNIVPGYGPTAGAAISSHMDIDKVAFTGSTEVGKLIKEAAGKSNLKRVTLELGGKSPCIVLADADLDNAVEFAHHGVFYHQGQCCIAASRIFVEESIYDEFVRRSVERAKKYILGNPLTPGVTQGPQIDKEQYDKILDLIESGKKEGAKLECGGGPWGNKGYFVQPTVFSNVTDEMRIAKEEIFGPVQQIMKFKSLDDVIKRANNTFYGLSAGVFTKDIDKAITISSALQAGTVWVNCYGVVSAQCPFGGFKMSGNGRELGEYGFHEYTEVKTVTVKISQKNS
PLK1 PBD block: blocks phosphopeptide binding to human PLK1 polo-box domain; P53350; Plk1 PBD binding of FITC phosphopeptide, fluorescence polarization; Potency, µM, for inactives: max response, negative = inhibition, usual class: inhibitors; 360,000 tested, 2.8% active; AID 720504; note: series mostly up to about 57 µM; nearly all actives have a fitted effect of over 65% in size
VP16 counter: Gal4-VP16 reporter inhibition counter-screen | Drosophila S2 Gal4-VP16 UAS-luciferase, luminescence, 20 h | Potency, µM (series often up to 53.6 µM), without a hit: at the highest dose activity, negative = inhibition, hits mostly inhibitors | 310,000 tested, 3.5% active;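 note: Gal4-VP16 expression switched on by copper sulfate through the metallothionein promoter; nearly all actives have a fitted effect of over 50% in size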
Sfp inh: inhibitors of Bacillus subtilis Sfp phosphopantetheinyl transferase | Potency, µM, inactives show largest response in the series, negative = inhibition, most hits filed as inhibitors | Biochemical Sfp PPTase activity, qHTS | Q9F4F7 | AID 1490 | 310,000 tested, 3.5% active;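 note: the enzyme is Sfp with the accession as filed and its product quenches rhodamine fluorescence; 0% = enzyme reaction without inhibitor and -100% = no enzyme wells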
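Reaction rates are the 30-min fluorescence difference (ex 525, em 598 nm) in wells containing 15 nM Sfp, 5 uM rhodamine-CoA and 12.5 uM BHQ-2-YbbR at pH 7.6 with 10 mM MgCl2.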
RORg inh: ROR gamma (mouse) transcription inhibition | P51450 | 310,000 tested, 5.4% active | Potency, µM (highest dose often 53.6 µM), for the others: top-dose activity change, negative = inhibition, most hits filed as inhibitors | Drosophila S2 Gal4-RORgamma UAS-luciferase reporter, 20 h; note: nearly all actives have a fitted effect of over 60% in size
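ROR gamma transcriptional activity was tracked as Gal4-UAS luciferase output in stably transfected Drosophila Schneider cells, with compound added 1 hr before 700 uM copper sulfate induction and a 20 hr ambient-temperature incubation.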
Active calls of the source: *; ? = inconclusive; · = no result shown; [ ] = remark or other dose. Unless noted, calls come from the whole dose curve; as a rule, active = well fitted curve in the direction sought with a large enough effect; inconclusive = small, poorly fitted or top-dose-only effect, or another doubt; inactive = no such curve, though single readings can be large; an effect the other way counts as inactive or inconclusive. Unless noted, % is set by controls: 0 for no effect and ±100 for the full control effect; potency is the fitted concentration of half-maximal effect.

SMILES | ALDH1A1 block | PLK1 PBD block | VP16 counter | Sfp inh | RORg inh
C/C(=N\NC(=O)c1cc(C(C)(C)C)[nH]n1)C12CC3CC(CC(C3)C1)C2 | -4% | 17µM* | 4% | 5% | -3%
CC(C)C[C@H]1CN(CCCC[C@@H]2CNC(=O)C(=O)N2Cc2ccccc2)C(=O)C(=O)N1CCc1ccc(O)cc1 | · | 5% | · | · | ·
CCOC(=O)C1CCCN(CCC(=O)Nc2ccc(Br)c(C)c2)C1 (stereo unspecified) | · | 0% | 28% | 11% | -26%
C/C(=N\NC(=O)c1ccccc1N)c1ccc(NC(=O)Cc2ccccc2)cc1 | · | 13% | 0% | 2% | 7%
O=C(NC1CCN(C(=O)N2c3ccccc3Sc3ccccc32)CC1)c1ccccc1F | 11µM* | 0% | 3.5µM* | 10% | ?
Clc1ccc2nc(-c3ccccc3)c(CC3CCCCC3)n2c1 | · | -9% | · | · | ·
COCCn1c(C)cc(C(=O)COc2cccnc2[N+](=O)[O-])c1C | 5.6µM* | -3% | -11% | -71% | 16%
CCC(C)NC(=S)Nc1ccc2nc(N3CCN(CC)CC3)cc(C)c2c1 (stereo unspecified) | ? | -20% | 18% | 15% | ?
COc1cccc(OC)c1C(=O)NCCSC1CCCCC1 | -6% | 27µM* | 10% | 17% | 6%
CCOc1ccc(NC(=O)c2cc3ccccc3cc2OC)cc1 | · | -4% | 7% | -4% | ?
CC(C)C1CC(O)(C2(O)CCCCC2)ON1 (stereo unspecified) | 2% | 3.4µM* | 0% | 15% | -13%
O=C(NCc1cc(Cl)cc(Cl)c1)c1ccc2nc([C@@H]3O[C@H](CO)[C@@H](O)[C@H]3O)[nH]c2c1 | · | -7% | · | · | ·
COc1ccc(C(=O)[C@H]2[C@H]3C(=O)N(c4ccccc4)C(=O)[C@H]3C3C=CC=NN32)cc1 (stereo partly specified) | · | -5% | 22% | ? | -10%
Cc1ccc(/C=N/NC(=O)c2cccc3ccccc23)o1 | · | 4% | ? | -17% | 0%
CC1CN(C(=O)N2c3ccccc3Sc3ccccc32)CC(C)O1 (stereo unspecified) | 5% | -3% | 3.5µM* | -20% | 31%
CCN1C(=O)/C(=C/N(C)c2ccccc2)OC1=S | ? | -4% | 0%[0.365 µM] | -11% | 35%
CCOC(=O)Nc1c(C(=O)OC)[nH]c2cc(OC)ccc12 | ? | -8% | -16% | 5% | 25%
Cc1ccc(/C=N/n2c(-c3ccccc3)n[nH]c2=S)cc1 | · | -15% | 2.8µM* | -1% | ?
CS(=O)(=O)Nc1cccc(-c2ccc3ncnc(NC4CCNCC4)c3c2)c1 | ? | · | -8% | 18% | 3%
O=C(O)CNC(=O)CCn1nnc2ccccc2c1=O | · | 30µM* | -1% | 27% | 1%
NC(N)=NS(=O)(=O)c1ccc(NC(=S)NC(=O)/C=C/c2ccccc2)cc1 | · | -2% | -7% | 2% | 10%[1.91 µM]
O=C(Nc1nccs1)c1cc(Cl)nc2ccccc12 | ? | -11% | ? | 4% | 18µM*
C=CCNC(=S)NNc1nc2c(c(=O)[nH]1)C1(CCCCC1)Cc1ccccc1-2 | 13µM* | -26% | 1.8µM* | ? | 1µM*
Cn1c(CNC(=O)c2ccco2)nnc1SCC(=O)c1ccccc1 | -4% | -2% | 18% | -12% | 28µM*
O=C(Nc1ccon1)C1CCN(S(=O)(=O)c2cccs2)CC1 | -9% | 3.4µM* | -8% | 22% | -11%
SMILES | ALDH1A1 block | PLK1 PBD block | VP16 counter | Sfp inh | RORg inh
O=c1c(-c2cccc(Cl)c2)nc2cncnc2n1Cc1ccccc1Cl | 2% | · | 0% | ? | -20%
Cc1ccc(OCCCC(=O)N2CCOCC2)cc1 | -4% | 12µM* | -3% | -4% | 24%
CCOc1ccc(-n2cnc3scc(-c4ccc(OC)c(OC)c4)c3c2=O)cc1 | -1% | -2% | -3% | 0% | 35%
Nc1ccc(N2CCN(c3cccc(Cl)c3)CC2)cc1 | 14µM* | 1% | 3% | -8% | -19%
Cc1nc2nc(-c3ccco3)[nH]n2c(=O)c1Cc1ccccc1 | ? | -12% | 10% | -3% | ?
O=C1C2C(c3ccccc3)CC=CC2C(c2ccc(C(F)(F)F)cc2)N1Cc1ccccc1 (stereo unspecified) | · | · | ? | -7% | ?
CCCCN1C(=O)/C(=C2\SC(N3CCCCC3)=NC2=O)c2ccccc21 | 10µM* | 24µM* | -15% | 45µM* | 5%
COc1cccc(NC(=O)CN2CCN(c3ccccc3F)CC2)c1 | 10µM* | -4% | 4% | 20% | 14%
O=C(Nc1cccc(-c2nc3ccccc3s2)c1)C1=COCCO1 | ? | 9% | 1% | 3% | 27%
COC(=O)NC(c1cccc(F)c1)[C@]1(C(C)=O)CCCC1=O (stereo partly specified) | 0%[13.5 µM] | · | -5%[10 µM] | 8% | 10%[10 µM]
O=[N+]([O-])c1ccc(O)c(C=Nc2ccc3oc(Cc4ccc(Cl)cc4)nc3c2)c1 | ? | · | -17% | 28µM* | -29%
Cc1ccc(C2=NS(=O)(=O)N(C)C(C(=O)Nc3cc(C)n(CC(=O)N4CCC(C)CC4)n3)=C2)cc1 | · | 1% | -8% | 12% | 14%
COCCNC(=O)C1(C)CCCN(C(=O)c2ccc3c(c2)CCO3)C1 (stereo unspecified) | · | -11% | · | · | ·
CCCCN=C1NN=C(c2ccc(C)c(C)c2)CS1 | 20µM* | 11µM* | 13µM* | -25% | 7.1µM*
COc1ccccc1Cn1c(=S)[nH]c2ccccc2c1=O | · | -15% | 14µM* | 14% | 10µM*
O=C(NCCCN1CCCC1=O)Nc1ccc([N+](=O)[O-])cc1 | · | 0% | -1% | 6% | -2%
O=[N+]([O-])c1cccc(C(=S)N2CCN(c3ccc(F)cc3)CC2)c1 | 22µM* | ? | 3% | 28µM* | 17%
CCCCCCCCN1C(=O)[C@H](CC(=O)N2CCN(C(=O)OCC)CC2)C[C@@]2(C(=O)OC)CC(C)(C)CC=C12 | · | -17% | · | · | ·
